Hits are enriched below; roughly 6.9% of the tested compounds scored in any of these assays.
Cy5 interf NS3h = Cy5 fluorescence interference, HCV helicase counter-screen. 16,000 tested, 6% active. fluorescence interference ratio at 100 µM. Cy5-dT15 DNA with NS3h; actives lie on both sides; signal over control mean, under 1 quenches;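 active = compound fluorescence over control fluorescence at most 0.8, a quencher, or at least a set upper limit, an enhancer; inactive = ratio between 0.8 and the set upper limit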
HCV NS3h FP = blocks HCV NS3 helicase binding to DNA; NS3h Cy5-dT15 DNA binding, fluorescence polarization; inhibition, % at 100 µM; 16,000 tested, 1.6% active;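 active = inhibition above the average over every tested compound plus 3 SD, cut at about 40% in these data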
NS3h confirm = confirmation of hepatitis C virus NS3 helicase inhibitors; shares compounds with HCV NS3h FP; NS3h binding to Cy5-dT15 DNA, fluorescence polarization; inhibition, % at 100 µM; 240 tested, 20% active; AID 720485;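 active = percent inhibition of 50% or more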
SSB-DNA FP CB = disrupts E. coli SSB binding to DNA in counter-screen. shares compounds with HCV NS3h FP. 240 tested, 40% active. inhibition, % at 100 µM. E. coli SSB binding Cy5-dT15, fluorescence polarization;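 active = inhibition of at least 50%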;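 also: displacers lower Cy5 polarization so higher inhibition means more SSB displaced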
Target sequence (P0AGE0 whole entry, looked up): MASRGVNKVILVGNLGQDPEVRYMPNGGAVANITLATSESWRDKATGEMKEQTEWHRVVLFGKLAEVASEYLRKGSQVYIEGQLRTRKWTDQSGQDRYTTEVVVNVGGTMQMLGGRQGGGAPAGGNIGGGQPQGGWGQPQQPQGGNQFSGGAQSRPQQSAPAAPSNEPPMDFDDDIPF
Cy5 SSB interf = Cy5 fluorescence interference in NS3h counter-screen | 240 tested, 8% active | AID 720487 | Cy5-dT15/E. coli SSB fluorescence interference; actives lie on both sides | shares compounds with HCV NS3h FP | fluorescence interference ratio at 100 µM;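 active = fluorescence interference ratio at or above 1.2, signal boosting, or at or below 0.8, signal quenching; inactive = ratio between 0.8 and 1.2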
Cy5 fluor confirm = Cy5 fluorescence interference, confirmation counter-screen | shares compounds with HCV NS3h FP | Cy5-dT15 DNA/NS3h fluorescence interference counterscreen | fluorescence interference ratio at 100 µM, hits read low | 240 tested, 44% active;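 active = fluorescence interference ratio at or below 0.8 quencher or at or above a set limitenhancer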
Each line names hits and unclear results; the compound was inactive in the other large screens (follow-up assays come after a bar, where shown).

CCN(CC)c1ccc(NC(=O)c2cccc(OCc3ccccc3)c2)cc1	none
Cc1cc([N+](=O)[O-])ccc1-c1ccc(C(=O)Nc2ccccc2O)o1	none
Cc1ccc(NC(=O)CCCOc2ccccc2)c(Br)c1	none
COc1ccc(C(=O)Oc2cccc(C(=S)N3CCOCC3)c2)cc1	none
COc1ccc(OC)c(N2C(=O)NC(=O)C(=Cc3cccs3)C2=O)c1	HCV NS3h FP 95 | NS3h confirm inactive | SSB-DNA FP CB inactive | Cy5 SSB interf inactive | Cy5 fluor confirm inactive
COC(=O)C1CC(=O)OC1c1ccccc1 (stereo not given)	none
FC1(F)C2C3OC(C4C5C=CC(O5)C34)C2C1(F)F (stereo not given)	none
COC(=O)C1=C(C)NC2=C(C(=O)c3ccccc32)C1c1ccc(-c2cc([N+](=O)[O-])ccc2Cl)o1 (stereo not given)	none
CCN(CC)c1ccc(N=Cc2c(O)[nH]c(=S)[nH]c2=O)cc1	Cy5 interf NS3h 0.73, HCV NS3h FP 94 | NS3h confirm 54 | SSB-DNA FP CB 70 | Cy5 SSB interf inactive | Cy5 fluor confirm 0.79
CC(Oc1ccccc1)C(=O)Nc1cc(C(N)=O)cc(C(N)=O)c1 (stereo not given)	none
Cc1ccc(N2C(=O)C(Cl)=C(N3CCOCC3)C2=O)c(C)c1	none | NS3h confirm inactive | SSB-DNA FP CB inactive | Cy5 SSB interf inactive | Cy5 fluor confirm 0.756
CCOc1ccccc1NC(=O)c1c(NC(=O)c2cccs2)sc2c1CCCC2	HCV NS3h FP 41
CCCOc1cccc(C(=O)Nc2cc(NC(=O)c3cccc(OCCC)c3)cc(C(=O)O)c2)c1	none
O=C(NCCCO)/C(=C/c1ccc(-c2cccc([N+](=O)[O-])c2)o1)NC(=O)c1ccccc1	Cy5 interf NS3h 0.79
Cc1ccccc1NC(=O)C(=O)NCC(C)C	none
CCCC(C(=O)O)N1C(=O)/C(=C\c2ccc(-c3ccc([N+](=O)[O-])cc3)o2)SC1=S (stereo not given)	HCV NS3h FP 84 | NS3h confirm inactive | SSB-DNA FP CB 54 | Cy5 SSB interf inactive | Cy5 fluor confirm 0.71
COc1ccc(C2CC(c3ccc(C)cc3)=NN2C(C)=O)cc1OC (stereo not given)	none
COc1ccc(OCCNc2cc(Cl)ccc2[N+](=O)[O-])cc1	none
O=C1NC(=S)S/C1=C\c1ccc(-c2ccccc2C(=O)O)o1	HCV NS3h FP 62 | NS3h confirm 53 | SSB-DNA FP CB 110 | Cy5 SSB interf 0.79 | Cy5 fluor confirm inactive
COc1cc(C=O)cc(Br)c1OCc1ccccc1Cl	none
CCOP(=O)(OCC)c1nc(-c2cccc3ccccc23)oc1N1CCC(C)CC1	none
O=C1NC(=S)N(c2ccc(Cl)cc2)C(=O)/C1=C\c1ccc(-c2cccc(C(=O)O)c2)o1	HCV NS3h FP 71.8 | NS3h confirm 57.3 | SSB-DNA FP CB 97.6 | Cy5 SSB interf inactive | Cy5 fluor confirm inactive
CCOc1ccc(C(=O)Nc2ccccc2C(=O)O)cc1	none
O=C(Nc1cccc2nsnc12)c1cccc(Br)c1	none
COc1cc(/C=N\Nc2ccc3ccccc3n2)cc(Br)c1O	none
Cc1ccc(S(=O)(=O)NC(=O)Nc2ccc(C)c(Cl)c2)cc1	none
Cc1ccc(CNC(=O)C(=O)NCc2ccncc2)cc1	none
CS(=O)(=O)N1CCN(CCCc2ccccc2)CC1	none
COc1cc(N)ccc1-n1c(C)ccc1C	Cy5 interf NS3h 0.7, HCV NS3h FP 68 | NS3h confirm inactive | SSB-DNA FP CB inactive | Cy5 SSB interf 0.69 | Cy5 fluor confirm 0.61
CC(C)(C)C(=O)Nc1ccccc1C(=O)Nc1ccccc1	none
Cc1c(C(=O)O)cccc1-n1c(C)ccc1C	Cy5 interf NS3h 1.4, HCV NS3h FP 97 | NS3h confirm 67 | SSB-DNA FP CB 106 | Cy5 SSB interf inactive | Cy5 fluor confirm inactive
O=C(/C=C/c1ccc2ncccc2c1)c1c(-c2ccccc2)c2cc([N+](=O)[O-])ccc2[nH]c1=O	none
COc1ccccc1N1CCN(/N=C/c2cc(Br)c(O)c(OC)c2)CC1	none
O=C1NC(=O)N(c2ccc(Cl)cc2)C(=O)/C1=C/c1ccc(O)c(Cl)c1	HCV NS3h FP 74 | NS3h confirm inactive | SSB-DNA FP CB inactive | Cy5 SSB interf inactive | Cy5 fluor confirm inactive
O=C1NC(=O)N(c2ccc(Cl)cc2)C(=O)/C1=C/c1cc(I)c(O)c([N+](=O)[O-])c1	HCV NS3h FP 78 | NS3h confirm inactive | SSB-DNA FP CB 92 | Cy5 SSB interf inactive | Cy5 fluor confirm inactive
C=COCCNC(=O)C(=O)Nc1ccc(CC)cc1	none
O=C(c1nn2c(c1Br)NC(c1cccs1)CC2C(F)(F)F)N1CCOCC1 (stereo not given)	none
O=C1/C(=C\c2ccc(N3N=C(c4ccccc4)CC3c3ccccc3)cc2)SC(=S)N1C1CCS(=O)(=O)C1 (stereo not given)	Cy5 interf NS3h 1.24, HCV NS3h FP 53.2 | NS3h confirm inactive | SSB-DNA FP CB inactive | Cy5 SSB interf inactive | Cy5 fluor confirm inactive
COc1ccc(C(O)=CC(=O)C(=O)NCc2ccccc2)cc1	none
COc1ccccc1NC(=O)c1c(NC(C)=O)sc2c1CCCC2	none
COc1ccc(/C=C2\C(=O)NC(=O)N(c3ccc(C)cc3)C2=O)c(C)c1	none
Cc1cccc(-n2c(O)c(C3=c4ccccc4=NC3=O)sc2=O)c1	none
Cc1ccc2[nH]c(O)c(N=NC(=O)COc3ccccc3)c2c1Br	none
CCOc1cc(/C=C2/SC(=S)NC2=O)cc(Br)c1OCc1ccc(F)cc1	HCV NS3h FP 82.6 | NS3h confirm inactive | SSB-DNA FP CB inactive | Cy5 SSB interf inactive | Cy5 fluor confirm inactive
Cc1ccc2nc(N3CCCCC3)nc(-c3ccccc3)c2c1	none
Cc1ccc(C)n1-c1ccc(OCC(=O)O)cc1	Cy5 interf NS3h 1.4, HCV NS3h FP 82 | NS3h confirm 78 | SSB-DNA FP CB 95 | Cy5 SSB interf inactive | Cy5 fluor confirm inactive
CCCCNC(=O)c1nn2c(c1Cl)NC(c1ccccc1)CC2C(F)(F)F (stereo not given)	none
COc1ccccc1C/C(N)=N\OC(=O)c1ccc(I)cc1	none
Cc1ccc(C(O)(CNCc2ccccc2)c2ccc(Br)cc2)cc1 (stereo not given)	none
CCCCOC(=O)c1ccc(NC(=O)C2CC(C)=C(C)CC2C(=O)O)cc1 (stereo not given)	none
Cc1ccccc1/C=N\N1CCN(Cc2ccccc2Cl)CC1	none
COc1cc2c(cc1NS(=O)(=O)c1ccccc1)oc1ccccc12	none
O=[N+]([O-])c1ccc(N2CCOCC2)cc1[N+](=O)[O-]	none
C[n+]1cn(Cc2ccccc2)c2c(=O)[nH]c(N)nc21	none
O=[N+]([O-])c1ccc(N2CCN(S(=O)(=O)Cc3ccccc3)CC2)cc1NC1CC1	none
Cc1ccc(N2C(=O)C(Cl)=C(Nc3ccc(F)cc3)C2=O)c(C)c1	none
Cc1ccc(N2C(=O)c3ccccc3NC2c2cccc(F)c2)cc1 (stereo not given)	none | NS3h confirm inactive | SSB-DNA FP CB inactive | Cy5 SSB interf inactive | Cy5 fluor confirm 0.72
CC(C)(C)c1ccc(OCC(=O)Nc2cccc(OC(F)(F)F)c2)cc1	none
